Test results from PubChem BioAssay AID504690 (Sanford-Burnham Center for Chemical Genomics, 2011).
The whole screen tested about 350,000 compounds, of which about 2,700 (0.77%) were called active.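 Rule for the calls: active = inhibition reaching at least a set limit at 20 µM in the primary screen (cut at about 59% in these data); inactive = the rest.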 The full list was thinned out, with actives kept by preference.

The compounds below were run on glucose-6-phosphate dehydrogenase-6-phosphogluconolactonase (Plasmodium falciparum 3D7) (assay: inhibition of malaria parasite G6PD (PfGluPho) – biochemical, fluorescence intensity, uHTS, primary screen (AID 504690;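 note: 0% = DMSO wells with substrate and 100% = DMSO wells lacking glucose-6-phosphate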)). Details: PfGluPho enzyme, NADPH resazurin-diaphorase fluorescence; at 20 µM; active compounds read high.

| SMILES | inhibition |
| --- | --- |
| CC(=O)OC1C2(CC3N4C(=O)C5(CO)SSC4(CC31O)C(=O)N5C)OC(C)C(C)(C)C2=O (stereo not given) | 19.4% (inactive) |
| O=C1NC(=O)N(c2ccccc2)C(=O)/C1=C/c1ccc([N+](=O)[O-])s1 | 64.8% (active) |
| O=C(NCC(c1cccnc1)N1CCN(c2ccccc2)CC1)Oc1ccccc1 (stereo not given) | 7.5% (inactive) |
| COC(=O)C1=C(c2cccc(OCc3ccccc3)c2)C[C@@H]2CC[C@H]1N2C(=O)NCc1ccc(Br)cc1 | 9.43% (inactive) |
| O=C(CSC1c2ccccc2-c2ccccc21)N/N=C/c1ccccc1 | 62.4% (active) |
| Nc1ccc(Cc2ccc(N)c(Cl)c2)cc1Cl | -5.41% (inactive) |
| CCOP(=S)(OCC)C(O)CCCCCn1c(=O)c(F)cn(C2CCCO2)c1=O (stereo not given) | 11.4% (inactive) |
| CCOP(=S)(OCC)SCOC(=O)NCC(=O)OC | -4.03% (inactive) |
| C/C=C/CC1(CC)C(=O)NC(=S)NC1=O | -4.76% (inactive) |
| Nc1ccc(C(=O)N/N=C2/CN3CCC2CC3)cc1 | -10.7% (inactive) |
| COC(=O)N(c1ccc(OC)cc1)P1(=S)OCCC(C)O1 (stereo not given) | 81.9% (active) |
| O=C1NC(=O)N(CCc2ccc(F)cc2)C(=O)/C1=C/C=C/c1ccccc1 | 4.03% (inactive) |
| COc1ccc2c(c1)NP(=S)(c1ccccc1)N2 (stereo not given) | 46.5% (inactive) |
| O=C1NC(=O)N(Cc2ccco2)C(=O)/C1=C\c1ccc(-c2ccc(F)cc2)o1 | 72% (active) |
| CN1CCN(c2cc(N3CCNCC3)ccc2[N+](=O)[O-])CC1 | 1.22% (inactive) |
| CCOP(=O)(OCC)C(NC(=O)c1ccc(C)cc1)C(Cl)(Cl)Cl (stereo not given) | 1.69% (inactive) |
| COc1ccccc1C1=NCc2nnc(CSC)n2-c2ccc(Cl)cc21 | -31.3% (inactive) |
| COc1cccc(N2C(=O)NC(=O)/C(=C\c3ccc([N+](=O)[O-])s3)C2=O)c1 | 56% (inactive) |
| C[C@]12CCCCC1=CC(=O)C1C2CC[C@@]2(C)C1C[C@@H](F)[C@@H]2O (stereo not given in full) | -7.47% (inactive) |
| C[C@@]1([C@@H](NP(=O)(c2ccccc2)c2ccccc2)c2ccccc2)C[C@H]1CCO | -0.29% (inactive) |
| c1ccc(C(CN2CCCCC2)c2ccccc2)cc1 | -1.44% (inactive) |
| Cc1cc(C)c2c(c1)NP(=S)(c1ccccc1)N2 (stereo not given) | 63.6% (active) |
| CCOCCc1c(O)[nH]c(=S)[nH]c1=O | 21.3% (inactive) |
| O=C1NC(=O)N(c2ccc(F)cc2)C(=O)/C1=C/c1ccc2c(c1)CCCN2Cc1ccccc1 | 18.3% (inactive) |
| C=CCn1c(O)c(/C=N/N2CCOCC2)c(=O)[nH]c1=S | -2.25% (inactive) |
| CCC1(C)CC(CCNCc2ccc(N(C)C)cc2)(c2ccc(F)cc2)CCO1 (stereo not given) | -7.55% (inactive) |
| COc1ccc(N2C(=O)/C(=C/c3ccco3)C(=O)NC2=S)cc1 | 23.2% (inactive) |
| N#Cc1ccc(Cn2cc(C(=O)c3ccco3)c3ccccc32)cc1 | 4.04% (inactive) |
| COc1cccc(-c2nc3ccc(N4CCN(C)CC4)cc3[nH]2)c1 | 64.4% (active) |
| O=C(CN1CCCCC1)Nc1ccc(Br)cc1C(=O)c1ccccc1Cl | 0.87% (inactive) |
